The source of these data is the supplement of paper PMC6522484.

Each structure is given as a SMILES string. ± gives the standard deviation of the averaged measurements.

Assay [1] deals with DLD1. Description: cell viability (CellTiter-Glo) relative to plate median (fraction of plate median); higher = more viable cells. Particulars: 5 µM; treatment time 24 h; reporter: 7TFP. A digest of the protocol: (§1)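 Stable lentiviral TCF/Wnt firefly luciferase reporters (7TFP or TCF4/Wnt) were present in the colorectal cancer cell lines used. These cells received library compounds at a final 5 µM for 24 h, and parallel plates were read for firefly luciferase or CellTiterGlo luminescence. Each well was normalised to the plate median, and the value reported is the mean of two independent replicates.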

Assay [2] has as its system HCT116. The description is as above. Particulars: 5 µM; treatment time 24 h; reporter: TCF4/Wnt. The method in brief: as §1
In assay [3] the test system is SW480. The description is as above. Conditions: 5 µM; treatment time 24 h; reporter: 7TFP. The method in brief:
as §1

Assay [4] has as its system DLD1. Nature of the assay: TCF/Wnt firefly luciferase reporter signal relative to plate median (fraction of plate median); higher = higher Wnt reporter signal. Particulars: 5 µM; treatment time 24 h; reporter: 7TFP. The method in brief: as §1
(A reporter such as luciferase makes a cellular process visible.)

The subject of assay [5] is SW480. Described as above. Particulars: 5 µM; treatment time 24 h; reporter: 7TFP. A digest of the protocol:
as §1

For the molecule `CCOc1ccc(C(=O)c2ccc(OC)c(O)c2O)cc1`, the cell viability in assay [1] is 1.01 ± 0.052; in assay [2], 1.07 ± 0.028; in assay [3] it was 1 ± 0.038. Further, the “TCF/Wnt firefly luciferase reporter signal” value is 0.966 ± 0.025 in assay [4] and 1.03 ± 0.021 in assay [5].
Turning to `Cc1cc(O)c2c(c1)C(=O)c1cccc(O)c1C2=O`, the values for the cell viability in assay [1], in assay [2] and in assay [3] were 0.921 ± 0.04, 1.07 ± 0.21 and 0.936 ± 0.013, respectively. Besides, the “TCF/Wnt firefly luciferase reporter signal” value in assay [4] turned out to be 0.893 ± 0.15; in assay [5], 0.934 ± 0.042.
Consider `Cc1ncc(CO)c(CO)c1O`, for which the cell viability in assay [1] amounted to 1.02 ± 0.033; in assay [2], 1.09 ± 0.17; in assay [3], 1.02 ± 0.014. Besides, the “TCF/Wnt firefly luciferase reporter signal” value is 0.951 ± 0.11 in assay [4] and 0.9705 ± 0.0092 in assay [5].
For `Oc1c(I)cc(Cl)c2cccnc12`, in that order: 1.06 ± 0.21, 0.949 ± 0.12, 1.13 ± 0.042, 1.2 ± 0.27 and 1.14 ± 0.11.
Take `COc1cc(NS(C)(=O)=O)ccc1Nc1c2ccccc2nc2ccccc12`: the cell viability worked out at 1.11 ± 0.14 in assay [1], 0.83 ± 0.09 in assay [2] and 1.03 ± 0.035 in assay [3]. Further, the “TCF/Wnt firefly luciferase reporter signal” value in assay [4] is 0.973 ± 0.053; in assay [5] it was 0.841 ± 0.11.
On to `CC(C)[C@@H]1CC[C@@H](C)C[C@H]1OC(=O)c1ccccc1`, for which the cell viability is 1.01 ± 0.025 in assay [1], 1.03 ± 0.057 in assay [2] and 1.06 ± 0.042 in assay [3]. In addition, the figures for the “TCF/Wnt firefly luciferase reporter signal” value in assay [4] and in assay [5] were 1.01 ± 0.19 and 0.996 ± 0.02, respectively.
For `COC(=O)C[C@H]1C(C)(C)[C@@H](O)[C@@H]2CC3=C4C=C(OC)O[C@@H](c5ccoc5)[C@]4(C)CCC3[C@@]1(C)C2=O` (stereo partly drawn) [3-DEOXO-3beta-HYDROXYMEXICANOLIDE 16-ENOL ETHER], in that order: 0.931 ± 0.11, 0.91 ± 0.036, 0.919 ± 0.018, 0.946 ± 0.07 and 0.921 ± 0.064.
For `C[C@@H]1CC[C@H]2C(C(=O)O)=C[C@@H]3[C@@H](O)C(C)(C)C[C@@]132` [Pentalenic acid], in that order: 0.966 ± 0.019, 0.941 ± 0.016, 1.02 ± 0.042, 0.794 ± 0.13 and 0.98 ± 0.16.
On the same counts, the results for `CC(=O)O[C@]1(C(C)=O)CC[C@H]2[C@@H]3C[C@H](C)C4=CC(=O)CC[C@]4(C)[C@H]3CC[C@@]21C` are 1.03 ± 0.014, 0.989 ± 0.0099, 0.96 ± 0.018, 0.971 ± 0.18 and 1 ± 0.035.
`CC(=O)NCCc1ccccc1` [N-Acetyl-phenylethylamine]: the cell viability in assay [1] stood at 1.04 ± 0.014; in assay [2] it was 1.01 ± 0.12; in assay [3] it was 1.02 ± 0.072. Besides, the “TCF/Wnt firefly luciferase reporter signal” value in assay [4] came to 1.03 ± 0.028; in assay [5], 1.02 ± 0.079.
For `CN1CCCN=C1/C=C/c1cccs1`, in that order: 0.984 ± 0.022, 0.903 ± 0.093, 1.05, 1.135 ± 0.0071 and 0.994 ± 0.037.
Regarding `CCN(CC)CCOc1ccc2c(c1)C(=O)c1cc(OCCN(CC)CC)ccc1-2`, the cell viability was found to be 0.941 ± 0.083 in assay [1], 0.925 ± 0.072 in assay [2] and 0.998 ± 0.045 in assay [3]. Besides, the “TCF/Wnt firefly luciferase reporter signal” value in assay [4] was 1.05 ± 0.093; in assay [5], 1.02 ± 0.06.
As for `CC#C[C@]1(O)CC[C@H]2[C@@H]3CCC4=CC(=O)CCC4=C3[C@@H](c3ccc(N(C)C)cc3)C[C@@]21C`, the results for the cell viability in assay [1], in assay [2] and in assay [3] were 0.972 ± 0.023, 1.04 ± 0.12 and 0.931 ± 0.042, respectively. Further, the “TCF/Wnt firefly luciferase reporter signal” value in assay [4] was 0.891 ± 0.05; in assay [5], 1.01 ± 0.063.
For `CCCCOc1cc(CC2CNC(=O)N2)ccc1OC` (stereo not given), in that order: 0.999 ± 0.016, 0.921 ± 0.081, 0.912 ± 0.011, 1.015 ± 0.0071 and 1.04 ± 0.19.
For `O=C1[C@@H]2CCCN2C(=O)[C@@H]2CCCN12` [Cyclo(Prolylprolyl)], in that order: 0.978 ± 0.0071, 1.03 ± 0.065, 0.9595 ± 0.0078, 0.811 ± 0.15 and 1.01 ± 0.05.
